The panel holds about 83,000 compounds, 20% with a hit somewhere; the sample as a whole holds those more often.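 Assay: single dose, 48 h. Readout: percent growth (0 = no net growth; negative = cell death). Active: <10.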 Unmarked numbers belong to inactive results. Active and inactive are the calls of the source.

Here are results for 40 compounds from PubChem BioAssay (NCI).

The subject of the experiment is A549/ATCC NSCLC. The experiment in a line: NCI-60 one-dose screen, 48 h (100 = growth as untreated, 0 = no growth, -100 = all killed). Particulars: 10 µM. As for the experimental part:
Growth inhibition of the A549/ATCC human Non-Small Cell Lung tumor cell line is measured as a screen for anti-cancer activity. Cells are grown in 96 well plates and exposed to the test compound for 48 hours. Compounds are tested at a single concentration, which is 10^-5 M for most compounds. The reported endpoint is percent growth (GI% or GIPRCNT), where numbers from 0 - 100% represent growth inhibition, and numbers from -100% - 0 represent cell death. For example, a value of 40 represents 60% growth inhibition. A value of 0 means no net growth occurred over the course of the experiment. A value of -40 indicates 40% of cells at the beginning of the experiment died by the end of the experiment. A value of -100 means all cells are dead at the end of the experiment.
NCI-60 Human Tumor Cell Lines Screen was performed using the standard one-dose NCI protocol, which is described in more detail at https://dtp.cancer.gov/discovery_development/nci-60/default.htm.
Compounds with GIPRCNT values below 10 were considered active. Activity score was based on GIPRCNT using the following formula: […]
Score is 0 for GIPRCNT values of 100 or above, 50 for GIPRCNT values of 0, and 100 for GIPRCNT values of -100.
As for `O=C(COc1ccc(-c2nc3ccccc3[nH]2)cc1)N=Nc1c(O)[nH]c2ccccc12`, the growth is 106%.
For `O=c1oc2cc(OS(=O)(=O)C3CC3)ccc2c2c1CCCCCC2` the value was 69.6%; for `COc1ccc(-c2[nH]ncc2/C=C/c2cc(C(F)(F)F)[nH]c(=O)n2)cc1`, 104%.
Consider `CCOc1nc(-c2ccccc2)cc2c(O)c(C(=O)NCCCO)[nH]c(=O)c12`, for which the growth was 106%.
Consider `C#CCn1c(-c2cccc(OCCCCl)c2)nc2c1c(=O)n(C)c(=O)n2C`, for which the growth was 92%.
For `COc1cccc(C2(C)Nc3ccccc3-c3nc4ccccc4n32)c1` (stereo not given), the growth was 102%.
On to `CCc1cc2n(n1)-c1ncc(C(=O)OC)cc1Oc1ccccc1-2`, for which the growth is 91.4%.
For `CCN(CCCNC(=O)Cc1cc(=O)oc2cc(N(C)C)ccc12)CCNc1ccnc2cc(Cl)ccc12` the value was 93.4%; for `COc1cccc2c1C(=O)c1c(O)c3c(c(O)c1C2=O)C[C@@](O)(C(=O)COC(=O)c1ccccc1)C[C@@H]3OC1CC(N)C(O)C(C)O1` (stereo not given in full), -85.1% (active).
Take `Nc1c(C(=O)Nc2ccccc2F)sc2nc3c(cc12)C(=O)CCC3`: the growth is 22%.
For `Cc1ccc(Cl)cc1Nc1nc(C(F)(F)F)ccc1C(=O)N/N=C/c1c(Cl)cccc1Cl` the value was -9.23% (active).
In the case of `Cc1nn2c(/C=C3/C(=O)Nc4ccc(Cl)cc43)c(-c3ccccc3)nc2s1`, the growth was 24.2%.
With `N=C(N)c1ccc(-c2ccc(-c3cccs3)s2)nc1`, the growth is 2.67% (active).
Next, `CCCOCC(O)CNCCN` (stereo not given): 102%.
For `O=S(=O)(NCCO)c1ccc(OCCOc2ccc(S(=O)(=O)NCCO)cc2)cc1` the value was 95%.
For the compound `O=C(N/N=C/c1ccccc1O)c1ccccc1`, the growth was 38.7%.
For the compound `Cc1ccc(S(=O)(=O)Nc2cccc3[nH]c(C(F)(F)F)nc23)cc1`, the growth was 24%.
Next, `O=C1CC[C@@H](C(=O)N[C@H]2CSSC[C@@H](C(=O)NCCc3ccccc3)NC(=O)[C@H](Cc3ccccc3)NC(=O)[C@@H]3CCCN3C(=O)[C@@H]3CCCN3C2=O)N1`: 86.2%; `O/N=C1\CCC2CCCCC2C1` (stereo not given): 96.6%; `Cc1nc(Nc2nc3ccccc3o2)nc(-c2cccc([N+](=O)[O-])c2)c1C(=O)Nc1ccc(F)c(Cl)c1`: 5.85% (active).
Turning to `COc1cc(-c2nc3ccccc3[nH]2)ccc1OCC(=O)N=Nc1c(O)[nH]c2ccccc12`, the growth is 105%.
For `O=C(Nc1cccc(Cl)c1)Nc1cc2ncncc2cc1OCc1cccc(F)c1` the value was 2.26% (active); for `O=C(Nc1ccc(OS(=O)(=O)Cc2ccccc2)cc1)C12CC3CC(CC(C3)C1)C2`, 78.5%.
As for `CN(C)Cc1cccs1`, the growth is 93.7%.
For `CC[C@@]1(C(N)=O)CC2C=CC1C2` (stereo not given in full) the value was 107%; for `N#Cc1c2c([nH]c(=O)c1C(N)=O)CCCCC2`, 91.3%; for `COc1ccc(-c2cc(=O)n(-c3nc4ccccc4[nH]3)[nH]2)cc1OC`, 59%.
Next, `COc1ccc(C2=Cc3ccc(OC(C)=O)cc3OC2)cc1`: 88.3%; `c1ccc(CNc2nc(Nc3ccc(-c4nc5ccccc5[nH]4)cc3)c3cn[nH]c3n2)cc1`: 4.29% (active).
For `COc1ccc(-c2nnc(COc3ccc(NC(=O)Nc4ccccc4)cc3F)o2)cc1` the value was 93.3%; for `CC(C)c1[nH]nc2c(NCc3ccc(-c4ccccn4)cc3)nc(SCCN)nc12`, 6.81% (active).
On to `COc1cc(C2C=C(c3ccc(Cl)cc3)N=C3SC(C)=CN32)cc(OC)c1OC` (stereo not given), for which the growth was 83.8%.
Next, `COc1cc(-c2nc3ccccc3[nH]2)ccc1OCc1nnc(-c2ccc(Br)cc2)o1`: 90.2%.
For `COc1cc(/C=C/C(=O)c2cc(-c3ccc(C(F)(F)F)cc3)ccc2O)cc(OC)c1OC` the value was 81.4%; for `COc1ccc(-c2nc(NC(=O)CS(=O)(=O)c3ccc(F)cc3)sc2C)cc1`, 54.2%.
Next, `CCCCn1c(=O)[nH]c2c(c1=O)C(c1ccc(Cl)cc1)c1c([nH]c(=O)n(CCCC)c1=O)N2`: 87.8%.
On to `O=[N+]([O-])c1ccc(-c2nc(Cl)c3c(n2)CCCC3)o1`, for which the growth is 83%.
Next, `CNC(=O)c1cc(Oc2ccc(NC(=O)Nc3ccc(Cl)c(C(C)(C)C)c3)c(F)c2)ccn1`: 37.4%; `CCCc1c(C)nc2scc(-c3ccc(Cl)cc3)n2c1=O`: 104%; `CCOC(=O)C(=O)Cc1cccnn1`: 97.5%.
